An excerpt weighted towards active compounds, which were near 7.8% of everything screened.
Tau fil binding: qHTS Assay for Tau Filament Binding | Microtubule-associated protein tau (Homo sapiens), P10636 | recombinant tau filaments, thioflavin S fluorescence, 15 h; filaments grown with octadecylsulfate alongside compound | Potency, µM (top dose mostly 57.1 µM), for the others: top-dose activity change, negative = inhibition | 2% of 71,000 active | AID 596, 2007;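 also: % is scaled to controls: 0 for no effect and ±100 for the full control effect; actives lower thioflavin S fluorescence by blocking filaments or displacing dye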
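ThS-based fibril read: tau 1 uM final, inducer ODS 30 uM final, 37 C for 15 h, ex 450/em 510 nm.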
ALOX15 inhib: qHTS Assay for Inhibitors of 15-hLO (15-human lipoxygenase); Polyunsaturated fatty acid lipoxygenase ALOX15 (Homo sapiens), P16050; purified 15hLO-1, xylenol orange hydroperoxide absorbance; Potency, µM (top dose mostly 57.1 µM), without a hit: at the highest dose activity change, negative = inhibition, hits mostly inhibitors; 1.4% of 74,000 active; AID 887, 2007; also: % is scaled to controls: 0 for no effect and ±100 for the full control effect; nearly all actives have a fitted effect of over 55% in size
Target sequence (P16050 whole entry, looked up): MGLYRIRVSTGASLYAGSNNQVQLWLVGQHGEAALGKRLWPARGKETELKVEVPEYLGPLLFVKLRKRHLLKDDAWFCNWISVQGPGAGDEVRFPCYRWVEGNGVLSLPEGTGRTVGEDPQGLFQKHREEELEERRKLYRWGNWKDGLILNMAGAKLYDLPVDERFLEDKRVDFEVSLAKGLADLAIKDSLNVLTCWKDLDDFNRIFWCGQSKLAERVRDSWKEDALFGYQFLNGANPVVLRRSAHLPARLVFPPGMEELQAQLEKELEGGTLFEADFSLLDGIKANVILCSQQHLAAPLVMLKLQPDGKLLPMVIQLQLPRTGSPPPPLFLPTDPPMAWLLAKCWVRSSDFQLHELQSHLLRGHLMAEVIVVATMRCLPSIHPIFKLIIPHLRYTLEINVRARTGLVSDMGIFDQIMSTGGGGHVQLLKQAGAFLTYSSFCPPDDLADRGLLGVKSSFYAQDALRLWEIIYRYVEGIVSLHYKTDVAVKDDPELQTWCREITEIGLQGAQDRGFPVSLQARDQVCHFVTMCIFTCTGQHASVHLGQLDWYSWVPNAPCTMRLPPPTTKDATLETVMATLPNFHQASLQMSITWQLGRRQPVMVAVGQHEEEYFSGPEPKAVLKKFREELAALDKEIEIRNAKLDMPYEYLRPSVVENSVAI
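Inhibition is scored from a chromogenic endpoint. After 15 min enzyme-compound contact, arachidonic acid (50 uM final) reacts 6 min with 40 nM 15hLO-1 at room temperature, then Fe-XO reagent is added for 30 min and absorbance ratio recorded.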
FLuc inh: qHTS Assay for Inhibitors of Firefly Luciferase; purified firefly luciferase, luminescence, 8 min; Potency, µM (titrated, usually from 57.1 µM), for inactives: top-dose activity change, negative = inhibition, usual class: inhibitors; 2.2% of 72,000 active; also: % is scaled to controls: 0 for no effect and ±100 for the full control effect; nearly all actives have a fitted effect of over 40% in size
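qHTS concentration-response profiling: light output of P. pyralis luciferase with luciferin and 10 uM ATP, imidazole buffer pH 7.2. Read by luminescence after 8-min room-temperature incubation.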
TSHR ag: qHTS Assay for Agonists of the Thyroid Stimulating Hormone Receptor; Thyrotropin receptor (Homo sapiens), P16473; HEK293-CNG-TSHR cells (CNG channel as cAMP sensor), membrane potential dye, cAMP; Potency, µM (doses to about 57.1 µM), without a hit: at the top dose activation, usual class: activators; 0.48% of 73,000 active; AID 926, 2007; active = well fitted activation curve with a large enough effect in the main read-out, with a control signal flat, not every such curve was filed as active; inconclusive = small, poorly fitted or top-dose-only effect, or a change in a side signal; inactive = no such curve, though single readings can be large or run the other way; % of control where 0% means no effect;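 also: the control signal comes from parental cells without the receptor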
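cAMP rise detected as CNG-channel membrane depolarization by fluorescent dye (emission 590 nm), 30 min after compound, following 60 min dye loading containing 100 uM RO 20-1724 at room temperature. Cells: TSHR/CNG HEK 293, with parental CNG HEK 293 as control.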
PK Bst: Pyruvate Kinase; purified pyruvate kinase, luminescence ATP production; ribose 5-phosphate activator present at AC10; Potency, µM; 1.2% of 51,000 active; in the data active = potency below about 11 µM; inconclusive = mostly about 12 µM to 25 µM;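 the screen sought inhibitors and activators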;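 also: scaled between full activation by ribose 5 phosphate and full inhibition by luteolin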
HEK293 cAMP cs: qHTS Assay for Agonists of the Thyroid Stimulating Hormone Receptor: Activators of Intracellular cAMP Concentrations in Parental HEK 293; parental HEK293 CNG cAMP sensor, membrane potential fluorescence; Potency, µM (series often up to 57.1 µM), for inactives: at the highest dose activation, actives largely listed as activators; 2.5% of 73,000 active; AID 938, 2007; also: % of control where 0% means no effect; nearly all actives have a fitted effect of over 55% in size
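Counterscreen for endogenous-receptor signalling: CNG-channel HEK 293 cells report cAMP rise by membrane depolarization. After 60 min dye equilibration with 100 uM RO 20-1724, compounds incubated 30 min before bottom-read fluorescence at 590 nm.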
* marks the source's active call; other numbers are inactive results; i = inactive; ? = inconclusive; . = not tested or not shown; ! = not active in a repeat; [ ] = remark or other dose. Unless noted, calls follow the shape of the dose curve; as a rule, active = well fitted curve in the direction sought with a large enough effect; inconclusive = small, poorly fitted or top-dose-only effect, or another doubt; inactive = no such curve, though single readings can be large; an effect the other way counts as inactive or inconclusive. Potency is read from the fitted curve at half-maximal effect.

SMILES | Tau fil binding | ALOX15 inhib | FLuc inh | TSHR ag | PK Bst | HEK293 cAMP cs
COc1ccc2[nH]c(C(=O)c3ccccc3)cc2c1 | ? | -11%[25.6 µM] | 2% | ? | . | 7.9µM*
O=C(COc1ccccc1)Nn1cnc2ccccc21 | -3% | 13µM* | 2% | -6% | >57 | 2%
O=c1c2cnn(-c3ccccc3)c2nc(-c2ccco2)n1-c1ccccc1 | 8% | ? | -10% | ? | . | 20µM*
O=c1oc2c3c4c(cc2cc1-c1nc2ccccc2[nH]1)CCCN4CCC3 | i | -19% | 2µM* | -14% | . | -11%
c1ccc(-c2nc3ccccc3s2)nc1 | 2% | 4% | ? | . | ? | 3%
CN1CCN(c2nc(N3CCN(CCO)CC3)nc3ccccc23)CC1 | -10% | 1% | 0% | 16% | >57 | 23%
CC(C)=CCC/C(C)=C/C=C/C1=CC2(C)CC1(C)C(/C=C(\C)CCC=C(C)C)CC2=O (stereo not drawn) | . | -6%[11.4 µM] | . | 4%[11.4 µM] | . | 3%[11.4 µM]
C=CCOC(=O)C(C(C)=O)C(NC(=O)OC)c1cccc(C(F)(F)F)c1 (stereo not drawn) | . | 10%[11.4 µM] | . | 9%[11.4 µM] | . | 6%[11.4 µM]
CCn1c2ccccc2c2nc3ccccc3nc21 | -13% | -30% | -7% | ? | . | ?
CCC/C=C(\CCC)C(NS(=O)(=O)c1ccc(Cl)cc1)c1ccccc1 (stereo not drawn) | ? | . | . | 22% | . | 19%
O=C(c1ccccc1CCc1ccccc1)N1CCN(c2ccccn2)CC1 | 7% | -7% | -1% | ? | >57 | 16µM*
CCOc1ccc2nc(N3CCC(C(=O)N4CCN(C5CCCCC5)CC4)CC3)sc2c1 | 10% | 7% | 16µM* | -4% | . | 10%
COC(=O)NC(c1ccccc1)C(C#N)C(=O)OC (stereo not drawn) | . | 10%[11.4 µM] | . | -9%[11.4 µM] | . | -5%[11.4 µM]
COc1cc(NC(=O)NCCN2CCN(c3ccc(Cl)cc3)CC2)ccc1C | 13µM* | ? | 1% | -6% | >57 | -8%
CCc1ccc(CCC(=O)O)nc1 | -1%[11.4 µM] | 2%[11.4 µM] | -1%[11.4 µM] | 1%[11.4 µM] | . | 15%[11.4 µM]
CCCN(CCC)C(=O)SCC | 4% | 1% | . | ? | . | ?
COCCNc1ncnc2ccc(-c3cccc(OC)c3)cc12 | -5% | 17% | 2%[2.29 µM] | 6% | . | 23%
CCn1c(SCC(=O)Nc2ccccc2C(=O)OC)nnc1-c1ccoc1C | 9% | 5% | 1% | ? | >57 | 32µM*
CCOc1cc(S(=O)(=O)NC2CCCCCC2)ccc1F | -23% | -8% | -1% | ? | >57 | ?
N#Cc1c(N2CCOCC2)nc(-c2ccco2)c2c1CCCC2 | . | . | -1%[25.5 µM] | . | >26 | .
CS(=O)(=O)Nc1cccc(-c2nc(Nc3ccc(F)cc3)c3ccccc3n2)c1 | -10% | ? | 0%[2.29 µM] | 25µM* | . | 19%
COc1ccc(NC(=O)Cc2cccs2)c(OC)c1 | 3.2µM* | -30%[11.4 µM] | 1% | -1%[11.4 µM] | . | -3%[11.4 µM]
O=C(NC1CCCCC1)C(c1ccc(F)cc1)N(Cc1ccco1)C(=O)Cn1nnc2ccccc21 (stereo not drawn) | 3% | 5% | 0% | ? | >57 | 16µM*
COc1ccc(C2CC(=O)N3CN(c4ccc(C)c(Cl)c4)CSC3=C2C#N)cc1OC (stereo not drawn) | -14% | 3.2µM* | -13% | 3% | . | -13%
Cc1ccc(CN(C)C(=O)c2ccccc2Oc2ccccc2)o1 | 11% | -4% | -10% | ? | >57 | 32µM*
SMILES | Tau fil binding | ALOX15 inhib | FLuc inh | TSHR ag | PK Bst | HEK293 cAMP cs
Nc1ccccc1C(=O)C[C@@H](N)C(=O)O | 40µM* | . | 1%[11.4 µM] | -2% | . | 1%
N#Cc1nc(COc2ccccc2F)oc1NCc1ccc(F)cc1 | 34% | -17% | -1% | ? | . | ?
CCOC(=O)Cn1c(-c2nonc2NC(=O)c2ccccc2F)nc2ccccc21 | -1% | 1% | 2% | 1% | . | 11%
O=C(O)CCN1C(=S)CSC1=S | 5%[11.4 µM] | -9%[11.4 µM] | -2%[11.4 µM] | -8%[11.4 µM] | . | 8%[11.4 µM]
CC1(C)O[C@@H]2O[C@H]([C@@H]3COC(C)(C)O3)[C@H](N)[C@H]2O1 | 6%[11.4 µM] | 4%[11.4 µM] | 2%[11.4 µM] | 3%[11.4 µM] | . | 5%[11.4 µM]
Cc1cc(NCCN2CCOCC2)n2ncc(-c3ccc(Cl)cc3)c2n1 | -2% | -13% | 1% | -1% | >57 | 28%
C=CCN1C(=O)C2(/C(=C(\O)c3ccc4c(c3)OCCO4)C(=O)C(=O)N2CCCOC)c2ccccc21 (stereo not drawn) | 6% | 5% | 1% | ? | >57 | ?
CCOC(=O)c1[nH]c(Cc2[nH]c(C(=O)OCC)c(C)c2CCC(=O)OC)c(CCC(=O)OC)c1C | 15%[11.4 µM] | -14%[11.4 µM] | 2% | ? | . | ?
COc1ccc(N2C(=O)CC(Sc3nnc(-c4ccccc4)o3)C2=O)cc1 (stereo not drawn) | -3%[11.4 µM] | -12%[11.4 µM] | -11% | ? | . | ?
O=C1NC(=O)[C@@H]2C3c4ccccc4C=CN3[C@H](C(=O)c3cccs3)[C@H]12 (stereo partly drawn) | 99% | -15% | 25µM* | 7% | 6.2* | -3%
Cc1cc(NC(=O)NC(=O)c2ccc(F)cc2F)n[nH]1 | 9% | 10% | 16µM* | 4% | . | -1%
COC(=O)CCn1nnc(-c2ccc(C(C)C)cc2)n1 | -1% | -2% | 13µM* | 3% | >57 | 12%
O=C(CSc1n[nH]c(-c2ccccc2)n1)c1ccc(O)c(O)c1 | -4% | 5µM* | -2% | -2% | >57 | -3%
COc1ccccc1CN1CCC2(CC1)CCN(S(=O)(=O)c1ccccc1)CC2 | -2% | 4% | 2%[11.4 µM] | 2% | . | -7%
O=C(Nc1ccccc1N1CCN(c2ccc(F)cc2)CC1)c1ccccc1 | -10% | -21% | -1% | ? | >57 | 6.3µM*
CCOC(=O)Cn1nnnc1C(CC)N(Cc1cc2c(C)cc(C)cc2[nH]c1=O)C1CCCC1 (stereo not drawn) | -3% | -2% | ? | 12% | >57 | 0%
CCn1cc(C(=O)NC2CCCCCC2)c2cc(OC)c(OC)cc2c1=O | 3% | -1% | 0% | 19% | >57 | 7%
COc1cccc(Cn2c(=O)c(-c3cccc(Cl)c3)nc3cncnc32)c1 | 20µM* | ? | 0%[11.4 µM] | -6% | . | -8%
O=C1Nc2ccc(S(=O)(=O)N3CCCCCC3)c3cccc1c23 | 25µM* | 16µM* | -2% | ? | . | 32µM*
CCn1nnc(NC(=O)c2ccccc2Br)n1 | 1% | 2% | 2% | ? | >57 | 32µM*
CN(C)c1ccc(NC(=O)Nc2cccc(Cl)c2)cc1 | 5µM* | -14% | 10µM* | -35% | . | -19%
Nc1nc(COc2ccc3ccccc3c2)cs1 | 4% | -1% | 25µM* | -2% | i | -8%
